# Measured values as given in article PMC5540273 (PLoS ONE, 2017).
# Where two headings read alike, the source gives them in different places.
# Key:
# KIT-autoinhibited = details: concentration: 1 μM, replicates: in singlicate; n = 1
# KIT = details: concentration: 1 μM, replicates: in singlicate; n = 1
# LATS1 = details: concentration: 1 μM, replicates: in singlicate; n = 1
# LATS2 = details: concentration: 1 μM, replicates: in singlicate; n = 1
# LCK = details: concentration: 1 μM, replicates: in singlicate; n = 1
# LIMK1 = details: concentration: 1 μM, replicates: in singlicate; n = 1
# LIMK2 = details: concentration: 1 μM, replicates: in singlicate; n = 1
# LKB1 = system: T1, LKB1; details: concentration: 1 μM, replicates: in singlicate; n = 1
# T1 construct: gene STK11
# LOK = system: T2, LOK; details: concentration: 1 μM, replicates: in singlicate; n = 1
# T2 construct: gene STK10
# LRRK2 = details: concentration: 1 μM, replicates: in singlicate; n = 1
# LTK = details: n = 1
# LYN = details: concentration: 1 μM, replicates: in singlicate; n = 1
# LZK = system: T3, LZK; details: concentration: 1 μM, replicates: in singlicate; n = 1
# T3 construct: gene MAP3K13
# MAK = details: concentration: 1 μM, replicates: in singlicate; n = 1
# MAP3K15 = details: concentration: 1 μM, replicates: in singlicate; n = 1
# MAP3K1 = details: concentration: 1 μM, replicates: in singlicate; n = 1
# MAP3K2 = details: concentration: 1 μM, replicates: in singlicate; n = 1
# MAP3K3 = details: concentration: 1 μM, replicates: in singlicate; n = 1
# MAP3K4 = details: concentration: 1 μM, replicates: in singlicate; n = 1
# MAP4K2 = details: concentration: 1 μM, replicates: in singlicate; n = 1
# [1] = concentration: 1 μM, replicates: in singlicate
# 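Further: KINOMEscan kinase panel screen.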
compound,measurement,setting,value
C[C@@H](Oc1cc(-n2cnc3ccc(NC(=O)NC(C)(C)C)cc32)sc1C(N)=O)c1ccccc1Cl [GSK346294],%Inh,KIT-autoinhibited,1%
same,%Inh,KIT,20%
same,%Inh,LATS1,0%
same,%Inh,LATS2,12%
same,%Inh,LCK,37%
same,%Inh,LIMK1,0%
same,%Inh,LIMK2,25%
same,%Inh,LKB1,4%
same,%Inh,LOK,36%
same,%Inh,LRRK2,0%
same,%Inh,LTK; [1],13%
same,%Inh,LYN,4%
same,%Inh,LZK,37%
same,%Inh,MAK,0%
same,%Inh,MAP3K15,0%
same,%Inh,MAP3K1,35%
same,%Inh,MAP3K2,0%
same,%Inh,MAP3K3,0%
same,%Inh,MAP3K4,0%
same,%Inh,MAP4K2,0%
Cc1ccc(C(=O)NCC(N)=O)cc1-n1c(C)cc(OCc2ccc(F)cc2F)c(Br)c1=O,%Inh,KIT-autoinhibited,0%
same,%Inh,KIT,6%
same,%Inh,LATS1,13%
same,%Inh,LATS2,0%
same,%Inh,LCK,25%
same,%Inh,LIMK1,16%
same,%Inh,LIMK2,0%
same,%Inh,LKB1,0%
same,%Inh,LOK,26%
same,%Inh,LRRK2,0%
same,%Inh,LTK; [1],27%
same,%Inh,LYN,18%
same,%Inh,LZK,0%
same,%Inh,MAK,11%
same,%Inh,MAP3K15,0%
same,%Inh,MAP3K1,0%
same,%Inh,MAP3K2,0%
same,%Inh,MAP3K3,0%
same,%Inh,MAP3K4,22%
same,%Inh,MAP4K2,0%
Cc1nnc(-c2ccc3ncc(-c4ccc(S(C)=O)cc4)n3c2)o1 (centres unmarked),%Inh,KIT-autoinhibited,7%
same,%Inh,KIT,59%
same,%Inh,LATS1,17%
same,%Inh,LATS2,13%
same,%Inh,LCK,0%
same,%Inh,LIMK1,0%
same,%Inh,LIMK2,0%
same,%Inh,LKB1,3%
same,%Inh,LOK,0%
same,%Inh,LRRK2,3%
same,%Inh,LTK; [1],0%
same,%Inh,LYN,18%
same,%Inh,LZK,11%
same,%Inh,MAK,0%
same,%Inh,MAP3K15,19%
same,%Inh,MAP3K1,4%
same,%Inh,MAP3K2,8%
same,%Inh,MAP3K3,5%
same,%Inh,MAP3K4,0%
same,%Inh,MAP4K2,0%
CSc1ccc(-c2cc3ncnc(SCC(=O)O)c3s2)cc1,%Inh,KIT-autoinhibited,0%
same,%Inh,KIT,51%
same,%Inh,LATS1,7%
same,%Inh,LATS2,4%
same,%Inh,LCK,0%
same,%Inh,LIMK1,0%
same,%Inh,LIMK2,0%
same,%Inh,LKB1,0%
same,%Inh,LOK,19%
same,%Inh,LRRK2,0%
same,%Inh,LTK; [1],17%
same,%Inh,LYN,0%
same,%Inh,LZK,0%
same,%Inh,MAK,29%
same,%Inh,MAP3K15,0%
same,%Inh,MAP3K1,0%
same,%Inh,MAP3K2,0%
same,%Inh,MAP3K3,0%
same,%Inh,MAP3K4,10%
same,%Inh,MAP4K2,0%
COc1ccc(COc2cc(-n3cnc4ccccc43)sc2C(N)=O)cc1 [GSK1024304],%Inh,KIT-autoinhibited,0%
same,%Inh,KIT,23%
same,%Inh,LATS1,0%
same,%Inh,LATS2,0%
same,%Inh,LCK,16%
same,%Inh,LIMK1,10%
same,%Inh,LIMK2,7%
same,%Inh,LKB1,1%
same,%Inh,LOK,0%
same,%Inh,LRRK2,10%
same,%Inh,LTK; [1],6%
same,%Inh,LYN,0%
same,%Inh,LZK,0%
same,%Inh,MAK,0%
same,%Inh,MAP3K15,0%
same,%Inh,MAP3K1,0%
same,%Inh,MAP3K2,0%
same,%Inh,MAP3K3,0%
same,%Inh,MAP3K4,20%
same,%Inh,MAP4K2,0%
O=c1cc(N2CCOCC2)nc2n(Cc3cccc(Cl)c3Cl)c(C3CC3)nn12 [GSK2358994],%Inh,KIT-autoinhibited,15%
same,%Inh,KIT,0%
same,%Inh,LATS1,0%
same,%Inh,LATS2,27%
same,%Inh,LCK,23%
same,%Inh,LIMK1,9%
same,%Inh,LIMK2,8%
same,%Inh,LKB1,15%
same,%Inh,LOK,0%
same,%Inh,LRRK2,0%
same,%Inh,LTK; 1 µM,0%
same,%Inh,LYN,0%
same,%Inh,LZK,0%
same,%Inh,MAK,0%
same,%Inh,MAP3K15,0%
same,%Inh,MAP3K1,14%
same,%Inh,MAP3K2,0%
same,%Inh,MAP3K3,0%
same,%Inh,MAP3K4,19%
same,%Inh,MAP4K2,11%
COC(=O)Nc1nc2cc(Oc3ccc(NC(=O)Nc4cc(F)ccc4F)cc3)ccc2[nH]1.Cl [GW701424],%Inh,KIT-autoinhibited,30%
same,%Inh,KIT,100%
same,%Inh,LATS1,0%
same,%Inh,LATS2,0%
same,%Inh,LCK,57%
same,%Inh,LIMK1,0%
same,%Inh,LIMK2,0%
same,%Inh,LKB1,0%
same,%Inh,LOK,98.4%
same,%Inh,LRRK2,0%
same,%Inh,LTK; [1],0%
same,%Inh,LYN,19%
same,%Inh,LZK,37%
same,%Inh,MAK,18%
same,%Inh,MAP3K15,0%
same,%Inh,MAP3K1,0%
same,%Inh,MAP3K2,2%
same,%Inh,MAP3K3,0%
same,%Inh,MAP3K4,0%
same,%Inh,MAP4K2,0%
COc1cc2ncn(-c3cc(OCc4sccc4Cl)c(C(N)=O)s3)c2cc1OC [GSK448459],%Inh,KIT-autoinhibited,0%
same,%Inh,KIT,31%
same,%Inh,LATS1,47%
same,%Inh,LATS2,0%
same,%Inh,LCK,34%
same,%Inh,LIMK1,4%
same,%Inh,LIMK2,0%
same,%Inh,LKB1,0%
same,%Inh,LOK,99.1%
same,%Inh,LRRK2,0%
same,%Inh,LTK; [1],0%
same,%Inh,LYN,0%
same,%Inh,LZK,0%
same,%Inh,MAK,7%
same,%Inh,MAP3K15,0%
same,%Inh,MAP3K1,88%
same,%Inh,MAP3K2,10%
same,%Inh,MAP3K3,0%
same,%Inh,MAP3K4,0%
same,%Inh,MAP4K2,20%
Cn1cc(-c2ccc3c(c2)CCN3C(=O)Cc2ccccc2Cl)c2c(N)ncnc21 [GSK2608885],%Inh,KIT-autoinhibited,4%
same,%Inh,KIT,99.9%
same,%Inh,LATS1,15%
same,%Inh,LATS2,25%
same,%Inh,LCK,99.5%
same,%Inh,LIMK1,32%
same,%Inh,LIMK2,6%
same,%Inh,LKB1,17%
same,%Inh,LOK,99.8%
same,%Inh,LRRK2,0%
same,%Inh,LTK; [1],55%
same,%Inh,LYN,99.2%
same,%Inh,LZK,0%
same,%Inh,MAK,16%
same,%Inh,MAP3K15,0%
same,%Inh,MAP3K1,7%
same,%Inh,MAP3K2,91.1%
same,%Inh,MAP3K3,82%
same,%Inh,MAP3K4,86%
same,%Inh,MAP4K2,10%
O=C(NCCNc1ccnc(Nc2ccc(F)cc2)n1)Nc1ccccc1F [GSK1379880],%Inh,KIT-autoinhibited,0%
same,%Inh,KIT,48%
same,%Inh,LATS1,0%
same,%Inh,LATS2,0%
same,%Inh,LCK,15%
same,%Inh,LIMK1,0%
same,%Inh,LIMK2,0%
same,%Inh,LKB1,0%
same,%Inh,LOK,0%
same,%Inh,LRRK2,0%
same,%Inh,LTK; [1],0%
same,%Inh,LYN,0%
same,%Inh,LZK,0%
same,%Inh,MAK,0%
same,%Inh,MAP3K15,14%
same,%Inh,MAP3K1,0%
same,%Inh,MAP3K2,0%
same,%Inh,MAP3K3,0%
same,%Inh,MAP3K4,29%
same,%Inh,MAP4K2,0%
